Most compounds without a hit are left out; they make up all but 12% or so of the library.
CHOP inh – inhibitors of CHOP promoter induction, primary screen, cell-based, unfolded protein response, luciferase reporter; CHO-K1 CHOP-promoter luciferase, tunicamycin-induced, 15-18 h; inhibition, % at 10 µM; 220,000 tested, 3.8% active; AID 2732, 2010;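 active = compounds that reduced the stress-induced luciferase reporter signal by more than about 70% of percent inhibition, limit read from the data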;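 note: 0% = tunicamycin plus vehicle and 100% = wells without tunicamycin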
L major viab – Leishmania major promastigote growth inhibition, primary screen; Leishmania major promastigotes, resazurin fluorescence viability; inhibition, % at 10 µM; 200,000 tested, 9% active; AID 1063, 2008; in the data active = inhibition above about 50%;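 note: promastigotes grown with compound for 44 hours at 28 °C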
WT yeast gro inh – growth inhibition of WT strain, primary screen, mitochondrial fusion inhibitor project, WT and mutant strains, chemical genetic; 190,000 tested, 2.1% active; mitochondrial fusion phenotypic screen; inhibition, % at 10 µM; AID 1362, 2008; in the data active = inhibition above about 58%; tested in S. cerevisiae
Arbovirus anti – antivirals against arbovirus infection, primary screen, cell-based, full library, 10K replicate subset; arbovirus infection cell-based antiviral screen; inhibition, % at 10 µM; 200,000 tested, 0.37% active; in the data active = inhibition above about 30%
CHOP inh conf – retest of CHOP induction inhibitors, confirmation, cell-based; shares compounds with CHOP inh; CHO-CHOP promoter luciferase reporter, tunicamycin-induced, luminescence; inhibition, % at 10 µM; 2,100 tested, 45% active;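 active = mean of three repeat readings of reporter signal inhibition above a set limit, cut at about 70% in these data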;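 note: 0% = tunicamycin plus vehicle and 100% = wells lacking tunicamycin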
* hit, by the source's call; x = not tested or not shown.

SMILES	CHOP inh	L major viab	WT yeast gro inh	Arbovirus anti	CHOP inh conf
CCCc1cc(-c2nc(N)ncc2-c2ccc3c(c2)OCCCO3)c(O)cc1OC	106.0*	30.8	84.7*	-45.1	121.9*
CCOC(=O)c1ccc(N2C(=O)C=CC2=O)cc1	111.9*	3.5	36.4	0.5	-37.0
Cc1ccc(SCC(=O)OCn2nnc3ccccc3c2=O)cc1C	-7.9	17.1	23.6	3.4	x
Cc1ccc(C)c(NC(=O)C2CC3c4ccccc4C2c2ccccc23)c1 (centres undefined)	98.8*	14.2	-6.7	-5.3	16.5
COc1ccc(C(C(=O)NC2CCCCC2)N(C(=O)CCl)c2ccc(Cl)cc2)cc1 (centres undefined)	107.4*	100.3*	13.3	3.2	26.6
Cc1ccc(NCC(=O)N/N=C/c2cccc(Oc3ccccc3)c2)cc1	101.4*	13.9	39.1	22.4	85.0*
Cc1ccc(C(=O)CN2/C(=C(\O)c3ccccc3)C(=O)c3ccccc3S2(=O)=O)c(C)c1	105.8*	82.2*	55.4	-13.1	28.0
C=CCN1C=C2C(=O)C(C)(OC(=O)c3ccc(OC)cc3)C(=O)C(c3ccco3)=C2C=C1CCCC (centres undefined)	-7.2	x	x	x	x
COc1ccc(NC(=S)N2CCN(CCN3C(=O)c4cccc5cccc(c45)C3=O)CC2)cc1	11.2	-6.5	4.1	-4.4	x
O=C(CCN1C(=O)/C(=C/C=C/c2ccccc2)SC1=S)Nc1cccnc1	102.1*	27.7	-16.6	8.3	30.4
COc1ccc(C(C)=O)cc1COC(=O)c1cccnc1SC	10.9	3.3	8.4	0.8	x
COc1ccc(C2=NN(C(=O)c3ccco3)C(c3cc4ccccc4nc3Cl)C2)cc1 (centres undefined)	103.0*	x	x	x	71.1*
CC1=CN2C(=N)/C(=C/c3ccc([N+](=O)[O-])o3)C(=O)N=C2S1	107.4*	8.7	85.9*	-1.1	29.3
Cc1nnc(NC(=O)C2c3ccccc3Oc3ccccc32)s1	36.7	-1.7	-47.4	-4.5	x
COC(C/C=C\[C@@H](O)COCc1ccccc1)OC	7.7	x	x	x	x
CCOC(=O)c1cc(-c2ccccc2)nc2c1c(C)nn2-c1ccccn1	103.2*	8.7	56.6	-8.8	107.6*
CCCCNc1cnn(-c2ccccc2)c(=O)c1Cl	-11.0	48.7	-14.5	0.1	x
Cc1nc(N)sc1-c1csc(Nc2ncccn2)n1	103.0*	3.7	-4.5	-4.4	-210.6
Oc1cccc(C2c3[nH]c4ccccc4c3CCN2Cc2ccc3c(c2)CCO3)c1 (centres undefined)	105.8*	26.1	45.7	-11.6	10.3
CCC(=O)NC(=S)Nc1ccc(NC(=O)c2cc3ccccc3o2)c(OC)c1	38.1	9.5	-2.0	3.1	x
CCO[C@@H]1OC(C(=O)NCc2ccccc2)=C[C@H](c2cn(C(C)=O)c3ccccc23)[C@H]1CCCO	28.3	21.9	5.5	-4.8	x
CCOc1ccccc1NC(=O)CCSc1nc2n[nH]c(C)c2c(=N)n1-c1ccccc1Cl	101.4*	8.0	5.5	-5.3	9.6
CC1(C)Oc2ccc3ccc(=O)oc3c2/C(=C/Nc2cccc(O)c2)C1=O	105.9*	1.7	27.8	-39.0	1.0
O=C(Oc1oc(-c2ccco2)nc1C=Nc1ccccc1)c1ccoc1	108.9*	-6.2	-20.7	-1.9	-4.6
Cc1ccc2nsnc2c1NC(=O)c1cncc(Br)c1	13.1	0.2	-12.3	-5.2	x
SMILES	CHOP inh	L major viab	WT yeast gro inh	Arbovirus anti	CHOP inh conf
CCOCCCNC(=O)c1ccccc1OC1CCN(S(C)(=O)=O)CC1	16.6	-3.4	-8.2	1.2	x
Cc1ccc(S(=O)(=O)N(C)c2c(C)ccc(S(N)(=O)=O)c2C)cc1	7.8	9.7	0.9	-6.5	x
CC(c1ccccc1)N1CCc2[nH]c(=S)[nH]c(=O)c2C1 (centres undefined)	-13.6	16.8	-2.7	14.1	x
O=C(NN=C1CCN(Cc2ccccc2)CC1)C(O)c1ccccc1 (centres undefined)	15.6	19.3	-5.6	2.2	x
O=S(=O)(/N=C(\Sc1ccc(Cl)cc1)c1ccccc1)c1ccccc1	102.5*	2.3	10.5	-6.1	35.3
CCO[C@H]1OC(C(=O)N2CCN(C)CC2)=C[C@@H](c2ccc(Br)cc2)[C@@H]1CCCO	21.6	-3.1	4.9	-0.8	x
CC(C)(C)c1cc(S(=O)(=O)CCc2ccccn2)cc(C(C)(C)C)c1F	97.2*	31.5	34.5	-12.9	130.7*
COCCN(C(=O)/C=C/c1ccccc1)c1nnc(-c2cccnc2)s1	-2.2	-3.3	-10.9	-11.9	x
O=S(=O)(NCC1CCCO1)c1cnc(Cl)c(Br)c1 (centres undefined)	5.5	3.2	1.9	3.8	x
Cc1ccc(S(=O)(=O)N(C)C)cc1NC(=O)c1cncc(Br)c1	-16.6	35.6	-4.2	10.7	x
CCCNC(=O)N1CCC(C(=O)c2ccc(Cl)cc2)CC1	-11.4	6.0	-10.8	13.7	x
CC1=NN(c2ccc(C)c(C)c2)C(=O)/C1=C\C=C\c1ccc([N+](=O)[O-])o1	108.4*	98.4*	80.4	-3.0	20.7
COc1cc(NS(=O)(=O)c2ccc(NC(=S)NC(=O)COc3ccccc3OC)cc2)nc(OC)n1	-3.5	-4.9	0.4	-0.6	x
CCCc1ccc(Oc2cn[nH]c2-c2ccc(O)c(C)c2O)cc1	104.8*	44.4	82.7*	-43.3	59.6
CC(=O)Nc1ccc(NC(=O)COc2ccc3c(c2)CCC3)cc1	-4.3	-0.5	15.4	-8.8	x
CCN(CC)S(=O)(=O)c1ccc(C(=O)NCCc2cc3c(OC)ccc(OC)c3[nH]c2=O)cc1	20.7	2.0	23.5	-2.9	x
CCCCC1=CC2=C(c3ccco3)C(=O)C(C)(OC(=O)c3ccc(OC)cc3)C(=O)C2=CN1c1ccccc1 (centres undefined)	103.8*	x	x	x	-64.3
O=C(CSc1nncs1)Nc1ccc2c(c1)OCO2	-19.7	5.1	4.0	1.5	x
COc1ccc2c3c(cccc13)C(=O)N(O)C2=O	101.7*	35.0	23.2	-19.4	108.4*
COc1ccc(Oc2nc(-c3cccnc3)nc3ccccc23)cc1	17.9	x	x	x	x
Cc1[nH]c2ccccc2c1/C=N/NC(N)=S	-3.9	x	x	x	x
CC(=O)NS(=O)(=O)c1ccc(NC(=O)CSc2ccc(Cl)cc2)cc1	1.2	-7.3	-17.4	1.2	x
Cc1ccc2[nH]c(O)c(N=NC(=O)CCc3ccccc3)c2c1Br	106.8*	6.3	7.8	-12.0	83.0*
NC(=O)c1ccc(NC(=O)Cc2csc(-c3ccccc3)n2)cc1	-2.0	-0.9	-10.4	6.1	x
C(=N\Nc1nc(N2CCCCC2)nc(N2CCCCC2)n1)/c1c[nH]c2ccccc12	100.8*	31.9	62.8*	10.3	42.2
C=CCN1C(=O)/C(=C/c2ccc(OC(C)=O)c(OCC)c2[N+](=O)[O-])SC1=S	100.5*	91.4*	97.2*	-5.6	113.9*
CCc1ccc2c(c1)C1(NN=C(c3cccc4ccccc34)S1)C(=O)N2 (centres undefined)	104.2*	98.9*	19.0	-24.4	63.4
COC(=O)CN1CCN(C(c2ccccc2)c2ccccc2)CC1	-0.5	-2.1	13.6	2.1	x
COc1ccc(-c2cc(-c3nnc(COC(=O)C4CC4)o3)c3ccccc3n2)cc1OC	26.3	9.1	29.4	3.5	x
Cn1c(=O)c2c(nc(Oc3ccc(-c4ccccc4)cc3)n2C)n(C)c1=O	7.9	7.8	14.5	0.0	x
